The text below walks through data of PubChem BioAssay.

Assay [1] in a line: antimalarial activity against Dd2 strain (AID 2302;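 active means growth inhibition above 50% at the single 2 µM test dose, taken to imply half-maximal potency below 2 µM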;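 further: 0% = DMSO untreated growth and 100% = chloroquine plus artemisinin killed control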). To be noted: P. falciparum Dd2 in RBCs, LDH growth readout, 72 h; at 2 µM; stronger effect = higher value.
Assay [2] can be described thus: HepG2 cytotoxicity, primary screen, cytotoxicity control for P. falciparum antimalarial project, cell-based, ATP luminescence (AID 2303;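 active means inhibition above 50%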;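 further: 0% = DMSO wells and 100% = digitonin-killed cells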). To be noted: HepG2 viability, 24-48 h, at 10 µM, stronger effect = higher value.
Assay [3] has as its target L-lactate dehydrogenase (Plasmodium falciparum (isolate CDC / Honduras)) (UniProt Q27743). The experiment in a line: PfLDH activity inhibition – cell lysate, 3D7 strain, counter-screen for P. falciparum growth inhibition project (AID 2304).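 Further: 0% = vehicle and 100% = reference inhibitor.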 To be noted: P. falciparum 3D7 crude extract, LDH APAD/NBT absorbance; at 2 µM; stronger effect = higher value. Background: A counterscreen serves to expose hits that act by an unwanted route or on another target.

Assay [4] in a line: inhibition of 3D7 malaria parasite growth – strain 3D7 (AID 2306).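 Further: 0% = DMSO wells and 100% = chloroquine plus artemisinin control wells.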 To be noted: P. falciparum 3D7 erythrocytic growth, LDH absorbance, 72 h; at 2 µM; stronger effect = higher value.
In assay [5] the target is Calcium-dependent protein kinase 1 (Plasmodium falciparum (isolate 3D7)) (UniProt P62344). The experiment in a line: PfCDPK1 kinase inhibitors, biochemical, TCAMS library (AID 1159585; cut-off not given, nearly all actives have IC50 up to about 0.98 µM;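 further: inhibitors leave more ATP so luminescence rises with inhibition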). To be noted: recombinant PfCDPK1, Kinase-Glo ATP depletion luminescence. A general note: Kinase-Glo measures the ATP left after a reaction by luminescence.
Assay [6] has as its target Plasmodium falciparum protein kinase 6 (PK6, PF3D7_1337100) (UniProt Q8IDW1). The experiment in a line: PfPK6 kinase inhibitors, biochemical, TCAMS library (AID 1159586). As to conditions: recombinant PfPK6, Kinase-Glo ATP depletion luminescence.
The target of assay [7] is Protein kinase 7 (PK7), Plasmodium falciparum 3D7 (PF3D7_0213400) (UniProt Q7YTF7). The experiment in a line: inhibition of Plasmodium PK7 catalytic activity – biochemical, TCAMS antimalarial set, Kinase-Glo luminescence (AID 1159587). As to conditions: recombinant PfPK7, Kinase-Glo ATP depletion luminescence.
In assay [8] the target is Calcium-dependent protein kinase 4 (Plasmodium falciparum (isolate 3D7)) (UniProt Q8IBS5). The experiment in a line: PfCDPK4 kinase inhibitors, biochemical, TCAMS library (AID 1159588; cut-off not given, nearly all actives have IC50 up to about 0.91 µM). As to conditions: recombinant PfCDPK4, Kinase-Glo ATP depletion luminescence.

SMILES strings stand for the structures. A number with no mark means an inactive call. For some assays here: Entries with a potency or affinity are not part of this list. The source made the active and inactive calls. Unless noted, how the calls were made is not given here.

Sequence of Calcium-dependent protein kinase 1 (Plasmodium falciparum (isolate 3D7)) (P62344 whole entry, looked up): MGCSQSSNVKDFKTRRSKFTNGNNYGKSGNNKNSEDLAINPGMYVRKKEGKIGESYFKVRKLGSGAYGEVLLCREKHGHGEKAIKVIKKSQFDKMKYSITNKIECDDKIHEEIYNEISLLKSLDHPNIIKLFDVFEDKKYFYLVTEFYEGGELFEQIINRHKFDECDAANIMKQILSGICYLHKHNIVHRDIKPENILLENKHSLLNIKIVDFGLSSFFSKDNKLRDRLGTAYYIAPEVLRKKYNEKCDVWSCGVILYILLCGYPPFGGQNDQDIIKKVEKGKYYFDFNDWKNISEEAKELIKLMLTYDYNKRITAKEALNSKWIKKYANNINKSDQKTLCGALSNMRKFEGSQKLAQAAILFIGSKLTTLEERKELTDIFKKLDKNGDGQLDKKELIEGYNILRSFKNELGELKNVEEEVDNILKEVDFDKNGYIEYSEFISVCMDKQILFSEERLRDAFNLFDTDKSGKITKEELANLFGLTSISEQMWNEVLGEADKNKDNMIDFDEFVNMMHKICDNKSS
Sequence of Protein kinase 7 (PK7), Plasmodium falciparum 3D7 (PF3D7_0213400) (Q7YTF7 1-343): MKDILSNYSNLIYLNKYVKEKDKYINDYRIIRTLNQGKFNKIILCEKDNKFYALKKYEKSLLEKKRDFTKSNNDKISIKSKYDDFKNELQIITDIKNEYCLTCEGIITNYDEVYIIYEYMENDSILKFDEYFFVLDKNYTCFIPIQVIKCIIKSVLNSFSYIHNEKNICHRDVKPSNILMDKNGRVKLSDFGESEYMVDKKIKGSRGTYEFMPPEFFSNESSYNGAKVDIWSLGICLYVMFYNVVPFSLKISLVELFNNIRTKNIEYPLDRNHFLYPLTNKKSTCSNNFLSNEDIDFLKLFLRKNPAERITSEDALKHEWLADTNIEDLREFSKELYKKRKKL
Sequence of Calcium-dependent protein kinase 4 (Plasmodium falciparum (isolate 3D7)) (Q8IBS5 whole entry, looked up): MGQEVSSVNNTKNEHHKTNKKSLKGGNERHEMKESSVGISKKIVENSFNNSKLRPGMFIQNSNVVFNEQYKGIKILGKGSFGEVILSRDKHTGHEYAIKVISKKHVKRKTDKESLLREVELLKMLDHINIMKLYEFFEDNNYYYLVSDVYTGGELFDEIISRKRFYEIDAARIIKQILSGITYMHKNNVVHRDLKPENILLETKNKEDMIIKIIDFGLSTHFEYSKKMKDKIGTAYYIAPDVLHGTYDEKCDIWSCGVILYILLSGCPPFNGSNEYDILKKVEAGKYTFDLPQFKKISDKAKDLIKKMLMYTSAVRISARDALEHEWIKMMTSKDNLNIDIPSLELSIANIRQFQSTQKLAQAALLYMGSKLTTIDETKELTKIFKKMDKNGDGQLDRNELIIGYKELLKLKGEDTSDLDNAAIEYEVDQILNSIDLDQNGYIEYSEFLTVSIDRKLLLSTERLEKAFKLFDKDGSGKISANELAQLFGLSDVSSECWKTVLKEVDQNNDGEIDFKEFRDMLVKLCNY
Sequence of L-lactate dehydrogenase (Plasmodium falciparum (isolate CDC / Honduras)) (Q27743 whole entry, looked up): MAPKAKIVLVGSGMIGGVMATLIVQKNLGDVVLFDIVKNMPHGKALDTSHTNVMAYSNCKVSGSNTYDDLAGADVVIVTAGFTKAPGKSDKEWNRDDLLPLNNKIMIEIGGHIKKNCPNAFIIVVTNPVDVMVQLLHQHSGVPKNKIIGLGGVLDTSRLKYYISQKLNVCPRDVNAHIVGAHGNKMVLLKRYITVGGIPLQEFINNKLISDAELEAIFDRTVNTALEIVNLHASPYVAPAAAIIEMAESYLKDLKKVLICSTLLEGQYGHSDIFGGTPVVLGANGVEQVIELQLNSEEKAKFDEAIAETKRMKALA
Sequence of Plasmodium falciparum protein kinase 6 (PK6, PF3D7_1337100) (Q8IDW1 1-305): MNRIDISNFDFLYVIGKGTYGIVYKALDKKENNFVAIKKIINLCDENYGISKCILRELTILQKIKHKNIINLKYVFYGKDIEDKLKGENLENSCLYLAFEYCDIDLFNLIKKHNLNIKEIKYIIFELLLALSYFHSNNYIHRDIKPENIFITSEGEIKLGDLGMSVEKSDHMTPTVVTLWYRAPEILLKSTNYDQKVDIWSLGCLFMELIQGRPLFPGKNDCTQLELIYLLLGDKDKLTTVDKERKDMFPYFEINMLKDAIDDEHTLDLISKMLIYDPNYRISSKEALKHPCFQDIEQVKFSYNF

In the case of `COc1ccc(-c2ccc(NC(=O)c3ccc(C#N)cc3)cc2)cc1CN1CCCC1`, the growth inhibition was 51% (active) in assay [1] and 95% (active) in assay [4]. In addition, the inhibition in assay [2] is 40%; in assay [3] it was 5%. In addition, the result in assay [5], in assay [6], in assay [7] and in assay [8] was inactive.
Regarding `Nc1ccc(-c2cc(Cl)cc(Cl)c2)cc1-c1cc2ccccc2[nH]1`, the growth inhibition was 97% (active) in assay [1] and 101% (active) in assay [4]. Further, the inhibition was -9% in assay [2] and 0% in assay [3]. The result in assay [5], in assay [6], in assay [7] and in assay [8] was inactive.
On to `CC(C)c1ccc(C(NC(=O)C2CCCCC2)c2ccc3cccnc3c2O)cc1` (configuration not stated), for which the growth inhibition was 70% (active) in assay [1] and 89% (active) in assay [4]. The inhibition in assay [2] is 46%; in assay [3], -8%. In addition, the result in assay [5], in assay [6], in assay [7] and in assay [8] was inactive.
Consider `N#Cc1ccc2c(c1)CCN(CCC1CCC(NC(=O)Nc3ccncc3)CC1)C2` (configuration not stated), for which the growth inhibition was 3% in assay [1] and 85% (active) in assay [4]. Moreover, the inhibition in assay [2] is 6%; in assay [3] it was -4%. Moreover, the result in assay [5], in assay [6], in assay [7] and in assay [8] was inactive.
For `CCNC(=O)c1ccc2c(c1)c(C)c(C)n2Cc1ccc(F)cc1`, the growth inhibition is 91% (active) in assay [1] and 93% (active) in assay [4]. Moreover, the results for the inhibition in assay [2] and in assay [3] were 25% and -1%, respectively. Further, the outcome in assay [5], in assay [6], in assay [7] and in assay [8] was inactive.
For the compound `CCCCCCN1CCC(NCc2ccc(OCCN3CCCC3)cc2)CC1`, the growth inhibition is 93% (active) in assay [1] and 101% (active) in assay [4]. Besides, the figures for the inhibition in assay [2] and in assay [3] were 23% and 0%, respectively. In addition, the outcome in assay [5], in assay [6], in assay [7] and in assay [8] was inactive.
`COc1cc(-c2nc(-c3ccccc3)c(-c3ccccc3)[nH]2)cc(OC)c1O`: the growth inhibition in assay [1] was 90% (active); in assay [4], 100% (active). The inhibition in assay [2] was 5%; in assay [3] it was -2%. Moreover, the result in assay [5], in assay [6], in assay [7] and in assay [8] was inactive.
Regarding `CCc1cc2c(cc1CC)CC(NC[C@@H](O)c1ccc(O)c3[nH]c(=O)ccc13)C2`, the results for the growth inhibition in assay [1] and in assay [4] were 9% and 101% (active), respectively. The figures for the inhibition in assay [2] and in assay [3] were -3% and -4%, respectively. Moreover, the outcome in assay [5], in assay [6], in assay [7] and in assay [8] was inactive.
On to `Cc1ccn2c(N(Cc3ccccc3)C(=O)c3ccc(Cl)c(Cl)c3)c(-c3ccccc3)nc2c1`, for which the growth inhibition in assay [1] is -5%; in assay [4] it was 95% (active). The inhibition in assay [2] is -20%; in assay [3], -7%. The result in assay [5], in assay [6], in assay [7] and in assay [8] was inactive.
Turning to `COCCN1CCN(Cc2ccc(-c3cccc(-c4nc5ccccc5[nH]4)c3)cc2)CC1`, the growth inhibition is 10% in assay [1] and 93% (active) in assay [4]. For the same compound, the figures for the inhibition in assay [2] and in assay [3] were 32% and 0%, respectively. The outcome in assay [5], in assay [6], in assay [7] and in assay [8] was inactive.
For the compound `Fc1ccc2nc(-c3ccc(-c4cccc(CN5CCC(CCN6CCCCC6)CC5)c4)cc3)[nH]c2c1`, the values for the growth inhibition in assay [1] and in assay [4] were 100% (active) and 101% (active), respectively. The inhibition in assay [2] was 96% (active); in assay [3], 5%. Further, the outcome in assay [5], in assay [6], in assay [7] and in assay [8] was inactive.
Regarding `CC1CCCN(Cc2cc(Cl)cc(Cl)c2O)C1` (configuration not stated), the growth inhibition is 77% (active) in assay [1] and 89% (active) in assay [4]. The inhibition in assay [2] is 22%; in assay [3], 5%. For the same compound, the outcome in assay [5], in assay [6], in assay [7] and in assay [8] was inactive.
As to `O=C(Nc1ccc(Cl)cc1)Nc1cccc(-c2ccc(-c3nc4ccc(F)cc4[nH]3)cc2)c1`, the figures for the growth inhibition in assay [1] and in assay [4] were 99% (active) and 101% (active), respectively. Further, the results for the inhibition in assay [2] and in assay [3] were 73% (active) and -1%, respectively. For the same compound, the outcome in assay [5], in assay [6], in assay [7] and in assay [8] was inactive.
Take `COc1ccc2nccc([C@@H](O)CN3CCC(NCc4cc5cccc(OCc6ccccc6)c5[nH]4)CC3)c2c1`: the growth inhibition in assay [1] was 40%; in assay [4] it was 101% (active). For the same compound, the inhibition is 13% in assay [2] and 1% in assay [3]. The outcome in assay [5], in assay [6], in assay [7] and in assay [8] was inactive.
Consider `COc1cccc(C(=O)[C@H]2C[C@@H]2CN(C)CC(O)c2cc(C)c(OC)cc2C)c1` (some centres not stated), for which the growth inhibition in assay [1] is 73% (active); in assay [4], 88% (active). Moreover, the inhibition is 8% in assay [2] and 2% in assay [3]. The result in assay [5], in assay [6], in assay [7] and in assay [8] was inactive.
For the compound `CCNc1cc(C(=O)N[C@@H](Cc2ccccc2)[C@H](O)CNC(C)CCCC(C)C)cc(N2CCCS2(=O)=O)c1` (some centres not stated), the growth inhibition is 98% (active) in assay [1] and 99% (active) in assay [4]. The inhibition was 2% in assay [2] and 5% in assay [3]. Further, the outcome in assay [5], in assay [6], in assay [7] and in assay [8] was inactive.
For the compound `COc1ccc(C(=O)NCCCCN2CCC(c3ccc4c(c3OC)CCCC4)CC2)cc1-c1ccc(C(F)(F)F)cc1`, the results for the growth inhibition in assay [1] and in assay [4] were 56% (active) and 100% (active), respectively. Moreover, the values for the inhibition in assay [2] and in assay [3] were 67% (active) and 5%, respectively. Further, the outcome in assay [5], in assay [6], in assay [7] and in assay [8] was inactive.
For `CCCC(=O)Nc1ccc(OCCCCN(CC(C)(C)C)c2ccc(C#N)c(C(F)(F)F)c2)cc1`, the growth inhibition was 69% (active) in assay [1] and 83% (active) in assay [4]. Besides, the inhibition in assay [2] was 9%; in assay [3] it was -1%. The outcome in assay [5], in assay [6], in assay [7] and in assay [8] was inactive.
As to `O=C(Nc1cc(C(F)(F)F)cc(C(F)(F)F)c1)Nc1ccc(Cl)c(Cl)c1`, the figures for the growth inhibition in assay [1] and in assay [4] were 100% (active) and 101% (active), respectively. In addition, the inhibition in assay [2] is 58% (active); in assay [3], 0%. The result in assay [5], in assay [6], in assay [7] and in assay [8] was inactive.

For orientation: inhibition means the relative decrease from the control value, in per cent.
